Most compounds without a hit are left out; they make up all but 19% or so of the library.
TDP1 cell CPT: DT40-hTDP1 cell growth loss with CPT; chicken DT40 Tdp1-/-;hTDP1 cells + 20 nM CPT, ATP luminescence, 48 h; AID 686979; Potency, µM (doses to about 46.2 µM), actives largely listed as inhibitors; 12% of 420,000 active; note: nearly all actives have a fitted effect of over 55% in size
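Chicken DT40 Tdp1-/- cells complemented with human TDP1, 400 cells/well, exposed to compounds plus 20 nM camptothecin for at least 48 h at 37 C; viability read as ATP content by CellTiter-Glo luminescence.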
TDP1 cell noCPT: qHTS for Inhibitors of human tyrosyl-DNA phosphodiesterase 1 (TDP1): qHTS in cells in absence of CPT | Potency, µM (highest dose often 46.2 µM), most hits filed as inhibitors | 15% of 420,000 active | AID 686978, 2013 | DT40 Tdp1-/- hTDP1 cells, no CPT, ATP luminescence, 48 h; note: nearly all actives have a fitted effect of over 55% in size
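DT40 Tdp1-/-;hTDP1 cells, no CPT (DMSO vehicle only), 400 cells/well; compounds pin-transferred; ≥48 hr, 37 °C; CellTiter-Glo 30 min RT dark, luminescence read.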
HT1080 IDH1KD tx: HT-1080 IDH1 knockdown cell toxicity (counter line); HT-1080 IDH1 knockdown viability, ATP luminescence, 48 h; Potency, µM (doses to about 46.1 µM), hits mostly cytotoxic; 2% of 360,000 active
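Viability of IDH1-knockdown HT-1080 fibrosarcoma cells was assessed by CellTiter-Glo after 48 h at 37 °C with titrated compound; concentration-effect curves were classified by fit quality and response size.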
IL1B secr inh: inhibitors of inflammasome signaling (IL-1 beta secretion); AID 743279; THP-1 LPS/ATP IL-1B secretion, AlphaLISA, 16 h; hits give low values; activity change, % at 57.5 µM; 4.7% of 360,000 active; in the data active = activity change below about -50%; inconclusive = mostly about -30% to -49%
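Secreted IL-1B measured by AlphaLISA bead assay after 16 h compound exposure of THP-1 cells; compounds (final up to 57.5 uM) added 1 h before LPS (250 ng/mL) and ATP (1.25 mM) stimulation; lower signal means less secretion.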
HT1080NT lethal: kills 2HG-producing HT-1080-NT fibrosarcoma cells | HT-1080-NT fibrosarcoma viability, CellTiter-Glo ATP luminescence, 48 h | Potency, µM (doses to about 46.1 µM), most hits filed as cytotoxic | 1.6% of 360,000 active | AID 686970;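 note: NT is the 2HG producing partner of a matched IDH1 knockdown line; nearly all actives have a fitted effect of over 55% in size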
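HT-1080-NT fibrosarcoma cells (2HG-overproducing), 750 cells/well in RPMI with 5% FBS, dosed after 2 h and incubated 48 h at 37C. CellTiter-Glo luminescence normalized to DMSO and no-cell wells; concentration-response curves fitted and classed.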
A number is an active result; i = inactive; ? = inconclusive; nt = not tested or not shown; [ ] = dose if it differs, or a comment. Unless noted, calls come from the whole dose curve; as a rule, active = well fitted curve in the direction sought with a large enough effect; inconclusive = small, poorly fitted or top-dose-only effect, or another doubt; inactive = no such curve, though single readings can be large; an effect the other way counts as inactive or inconclusive.

SMILES | TDP1 cell CPT | TDP1 cell noCPT | HT1080 IDH1KD tx | IL1B secr inh | HT1080NT lethal
COc1ccc(-c2cc(C(C)=O)c(C)n2CCC(=O)Nc2ccc(C(F)(F)F)cc2)cc1 | 12µM | 13µM | nt | nt | nt
Cc1ccc(S(=O)(=O)CCC(=O)OCC(=O)NC(N)=O)cc1 | ? | i | i | i | ?
c1ccc(OCCNc2ccn3nc(-c4ccc(OCCN5CCOCC5)cc4)cc3n2)cc1 | 9.2µM | 16µM | ? | i | ?
CCNC(=O)C1(C)CCCN(C(=O)c2cccc(C)c2C)C1 (stereo not given) | i | i | i | i | i
COc1ccc(Br)c(Cn2c(C)c(C(=O)NCc3ccc4c(c3)OCCO4)sc2=O)c1 | ? | i | i | i | i
CCCCCN(C(=O)CCC(=O)OCCOc1cccc(Cl)c1)c1c(N)n(CCCC)c(=O)[nH]c1=O | ? | 13µM | i | i | i
COC(=O)c1sc(-c2ccc(Cl)cc2)cc1NC(=O)/C=C/C(=O)O | 5.8µM | 6.5µM | ? | -95 | ?
CC(=O)[C@@H]1[C@H]2[C@H](C(=O)[C@H]3OC[C@@H]2O3)[C@H]2C=Cc3ccccc3N21 | ? | 21µM | nt | nt | nt
CCCC(=O)N1CC(=O)Nc2ccc(C)cc2C1c1ccccc1 (stereo not given) | i | i | i | i | i
O=C(CNC(=O)c1ccccc1)N/N=C/c1cc(Br)ccc1O | 7.3µM | 7.3µM | 16µM | i | ?
COc1ccc(-c2nc3c4ccccc4ccn3c2Cc2ccsc2)cc1OC | ? | ? | ? | i | ?
O=C(Cn1c(=O)oc2cc(Cl)ccc21)Nc1cccc(C(F)(F)F)c1 | 18.4µM | 18.4µM | nt | nt | nt
CC(NC(=O)Nc1ccccc1C(F)(F)F)c1c(-n2cccc2)sc2c1CCCC2 (stereo not given) | ? | 10.3µM | nt | nt | nt
CSc1cccc(NC(=O)Nc2nc3c(C)cccc3s2)c1 | ? | ? | i | i | i
CCOc1ccc(OCCC(=O)OC(C)C(=O)Nc2ccc(C(C)=O)cc2)cc1 (stereo not given) | i | i | i | i | i
CCN(CC)c1nc(N)c(C#N)c(CC#N)c1C#N | i | i | i | i | i
Cc1cc(C)cc(NC(=O)N2CCc3ccccc3C2)c1 | i | i | i | ? | i
CCN(CC)CCNC(=O)c1cn(CC)c2ccc(S(=O)(=O)N3CCc4ccccc4C3)cc2c1=O | ? | ? | i | i | i
COc1ccc(-n2cc(C(=O)OCc3ccc(F)c(F)c3)c3ccccc3c2=O)cc1 | i | i | nt | nt | nt
O=C(NC(=O)N1CCN(c2ccc([N+](=O)[O-])cn2)CC1)c1ccccc1F | ? | 9.2µM | i | i | i
CCCn1c(N2CCN(C(=O)Nc3ccc(Cl)cc3)CC2)nc2ccccc21 | ? | 23µM | i | ? | i
COC(=O)c1cn(NC(=O)Cn2nc([N+](=O)[O-])c(Br)c2C)c(=O)c2ccccc12 | i | i | i | i | i
Cc1ccc2nc(-c3ccc(C)o3)c(Nc3ccccc3)n2c1 | 3.5µM | 4.5µM | i | nt | i
O=C(/C=C/c1ccc(Cl)cc1Cl)Nc1cccc(S(=O)(=O)NC2=NCCCCC2)c1 | i | ? | ? | -69 | i
C=Cc1ccc(N=Cc2ccc(N(C)C)cc2)cc1 | i | i | nt | nt | nt
SMILES | TDP1 cell CPT | TDP1 cell noCPT | HT1080 IDH1KD tx | IL1B secr inh | HT1080NT lethal
O=C(Cn1cc(S(=O)(=O)c2ccccc2)c(=O)c2cc(Cl)ccc21)Nc1ccc2c(c1)OCO2 | i | ? | nt | nt | nt
CN(Cc1ccccc1)c1nc2c(c(=O)n(C)c(=O)n2C)n1CCSc1ncccn1 | 23µM | 18µM | i | i | i
COc1ccc(NC(=O)C2Cc3c(-c4cccc(NC(C)=O)c4)ccnc3O2)cc1 (stereo not given) | 3.7µM | 3.3µM | ? | i | ?
COc1ccc(-n2c(C)c(C(C)=O)c3cc(O)ccc32)cc1 | nt | nt | i | i | i
O=c1cc(-c2ccccc2)oc2ccccc12 | ? | ? | i | i | i
CNC(=O)Nc1cccc(C(F)(F)F)c1 | i | i | i | i | i
C=C1C2CC[C@]3(CCC4[C@@]5(C)CCC[C@@]4(CN(CCO)C5)[C@@H]3C2)[C@@H]1O (stereo not given in full) | i[9.04 µM] | i[9.04 µM] | nt | nt | nt
COc1cc(C(=O)NCCNC(=O)c2ccco2)cc(OC)c1OC | i | i | i | i | i
Cc1ccc(NC(=O)c2oc3ccc(S(=O)(=O)N4CCOCC4)cc3c2C)c(C)c1 | ? | ? | i | i | i
CCN(C(=O)COc1ccc2ccc(=O)oc2c1)C1CCCCC1 | i | i | i | i | i
O=C(NNc1ccccc1)c1ccccc1 | i | i | i | i | ?
CN(CC(=O)Nc1ccc(Cl)cc1)C(=O)CNC(=O)Cc1cccc2ccccc12 | ? | ? | i | i | i[9.24 µM]
Cc1cccc(C2c3[nH]c4ccccc4c3CCN2Cc2cccn2-c2ncccn2)c1 (stereo not given) | ? | 23µM | ? | -87 | ?
COc1ccc(S(=O)(=O)N(C)C)cc1NC(=O)CN1C(=O)NC2(CCCC2)C1=O | i | i | i | i | i
Cc1ncc(CO)c(CNc2ccc(Oc3ccccc3)cc2)c1O | 13µM | 6.5µM | ? | i | i
Cc1cc(C)c2cc(C#N)c(N3CCCN(C(=S)NCCCN(C)C)CC3)nc2c1 | ? | 23.1µM | ? | -55.7 | ?
COCCCNC(=O)C(=O)Nc1ccc2c(c1)N(S(=O)(=O)c1cccs1)CCC2 | 0.65µM | 0.58µM | 2.3µM | i | ?
CCOc1ccc(NC(=O)CN2CC(c3ccccc3)CC2=O)cc1 (stereo not given) | i | i | i | i | i
O=C1CN(C(=O)c2cccc(Br)c2)C(c2ccccc2)c2cc(Cl)ccc2N1 (stereo not given) | 5.2µM | ? | nt | nt | nt
O=C(COc1ccc(Br)cc1)NNC(=S)NC(=O)c1ccccc1[N+](=O)[O-] | ? | 21µM | i | i | i
CC(=O)Nc1cccc(-c2ccnc3c2CC(C(=O)Nc2ccc(C(C)C)cc2)O3)c1 (stereo not given) | 21µM | 12µM | ? | -51 | ?
CCOC(=O)c1sc(NC(=O)c2ccoc2C)c(C(N)=O)c1C | 25.9µM | 16.4µM | i | i | i
CCOc1ccc(NC(=O)CCc2c(C)nc3c(c(C)nn3-c3ccccc3)c2C)cc1 | i | i | nt | nt | nt
COc1cccc(-c2csc(N3CCN(C(=S)Nc4ccccc4)CC3)n2)c1 | ? | ? | i[9.24 µM] | i | 22µM
COc1ccccc1-c1noc(CCC(=O)N2CCN(c3cc(C)ccc3C)CC2)n1 | ? | 15µM | i | i | i
Cc1ccc(C(C)C)c(OCCn2cc(C(=O)c3ccco3)c3ccccc32)c1 | 18µM | 15µM | nt | nt | nt
CCC(C)Sc1nnc(NS(=O)(=O)Cc2ccccc2)s1 (stereo not given) | i | i | i | i | i
CCCCCN=Cc1c(C)[nH]n(-c2nc3ccccc3s2)c1=O | 2.1µM | 4.6µM | 5µM | i | 11µM
Cc1ccc(S(=O)(=O)N2CCN(CN3C(=O)CC4(CCCC4)C3=O)CC2)cc1 | i | i | i | i | i
O=c1oc2ccccc2cc1-c1cn2cc(Cc3ccc(Br)cc3)sc2n1 | 1.3µM | 0.58µM | nt | nt | nt

High-throughput results (PubChem)
